Results published in the supplement of paper PMC10849652.
Of roughly 7,900 targets only a part is listed; those with a hit were picked by preference. About 0.6% of all pairs of compound and target were hits.

Experiments:
Test in all cases: log2 fold change, soluble protein after heating vs DMSO (PISA); higher = thermal stabilisation; K562 cells, 10 uM, 30 min; active = over 0.2 and 3.5 SD of the protein, either way, in both replicates (recomputed)
[1] = compound: CS(=O)(=O)c1ccc(-c2cnc(N)c(C(=O)Nc3ccccc3)n2)cc1
Procedure, shortened: (§1)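 K562 cells at 2×10^6 cells/mL were treated with 10 μM compound for 30 min. Aliquots were heated for 3 min across 48°C-58°C, pooled, and extracted in PBS with 0.5% NP-40 at 4°C; soluble protein was the supernatant after 21,000xg for 90 min. Soluble protein was quantified by TMTpro 16plex LC-MS/MS with channel sums equalised, and reported as log2 fold change in thermal stability against DMSO controls, with values from duplicates.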

[2] = compound: C[C@@H](Oc1cc(-c2cnn(C3CCNCC3)c2)cnc1N)c1c(Cl)ccc(F)c1Cl [crizotinib]
Procedure, shortened: as §1

[3] = compound: C[C@@H]1COCCN1C2=NC(=NC(=C2)C3(CC3)S(=O)(=O)C)C4=C5C=CNC5=CC=C4
Procedure, shortened: as §1

[4] = compound: C[C@H](C1=CC=C(C=C1)C(=O)NC2=C3C=CNC3=NC=C2)N
Procedure, shortened: as §1

[5] = compound: C[C@H](Nc1ncnc2nc[nH]c12)c1cc2cccc(Cl)c2c(=O)n1-c1ccccc1 [duvelisib]
Procedure, shortened: as §1

[6] = compound: Cc1cc(Nc2cc(CN3CCOCC3)c3nc(C)c(Cc4ccc(Cl)cc4F)n3n2)n[nH]1 [gandotinib]
Procedure, shortened: as §1

[7] = compound: Cc1cc(Nc2cc(N3CCN(C)CC3)nc(Sc3ccc(NC(=O)C4CC4)cc3)n2)n[nH]1 [tozasertib]
Procedure, shortened: as §1

[8] = compound: Cc1cc(SCc2sc(-c3ccc(C(F)(F)F)cc3)nc2C)ccc1OCC(=O)O
Procedure, shortened: as §1

[9] = compound: Cc1ccc(-n2nc(C(C)(C)C)cc2NC(=O)Nc2ccc(OCCN3CCOCC3)c3ccccc23)cc1 [doramapimod]
Procedure, shortened: as §1

[10] = compound: Cc1ccc(C(=O)N(CCCN)[C@@H](c2nc3cc(Cl)ccc3c(=O)n2Cc2ccccc2)C(C)C)cc1 [ispinesib]
Procedure, shortened: as §1

[11] = compound: Cc1ccc(NC(=O)c2ccc(CN3CC[C@H](N(C)C)C3)c(C(F)(F)F)c2)cc1Nc1nccc(-c2cncnc2)n1 [bafetinib]
Procedure, shortened: as §1

[12] = compound: Cc1cccc(CC(=O)N2CCc3c2ccc(-c2cn(C)c4ncnc(N)c24)c3F)n1
Procedure, shortened: as §1

[13] = compound: Cc1cn(-c2cc(NC(=O)c3ccc(C)c(Nc4nccc(-c5cccnc5)n4)c3)cc(C(F)(F)F)c2)cn1 [nilotinib]
Procedure, shortened: as §1

[14] = compound: Cc1nc(Nc2n[nH]c3c2CN(C(=O)N[C@H](CN(C)C)c2ccccc2)C3(C)C)c2sccc2n1
Procedure, shortened: as §1

[15] = compound: Cc1nc(Nc2ncc(C(=O)Nc3c(C)cccc3Cl)s2)cc(N2CCN(CCO)CC2)n1 [dasatinib]
Procedure, shortened: as §1

[16] = compound: Cc1ncc(-c2ccnc(Nc3ccc(S(C)(=O)=O)cc3)n2)n1C(C)C
Procedure, shortened: as §1

[17] = compound: Cn1cc(-c2ccc3c(c2)CCN3C(=O)Cc2cccc(C(F)(F)F)c2)c2c(N)ncnc21
Procedure, shortened: as §1

[18] = compound: Cn1cc(-c2ccc3nnc(C(F)(F)c4ccc5ncccc5c4)n3n2)cn1
Procedure, shortened: as §1

[19] = compound: Cn1cncc1[C@@](N)(c1ccc(Cl)cc1)c1ccc2c(c1)c(-c1cccc(Cl)c1)cc(=O)n2C [tipifarnib]
Procedure, shortened: as §1

[20] = compound: FC(F)(F)c1ccc(/C=C/c2nc(COc3ccc(CCCCn4ccnn4)cc3)co2)cc1 [mubritinib]
Procedure, shortened: as §1

Measured: log2 fold change

RCN3 (UniProt Q96D15)
Sequence of UniProt Q96D15 (Q96D15 whole entry, looked up): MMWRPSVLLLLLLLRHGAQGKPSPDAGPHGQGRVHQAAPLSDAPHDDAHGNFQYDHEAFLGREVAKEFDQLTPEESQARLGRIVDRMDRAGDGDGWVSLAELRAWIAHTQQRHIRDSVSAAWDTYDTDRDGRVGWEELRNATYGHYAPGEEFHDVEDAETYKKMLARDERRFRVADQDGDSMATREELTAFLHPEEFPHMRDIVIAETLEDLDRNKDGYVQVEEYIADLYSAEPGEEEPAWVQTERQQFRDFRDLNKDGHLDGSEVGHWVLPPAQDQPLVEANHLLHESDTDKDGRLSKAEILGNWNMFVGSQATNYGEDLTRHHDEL
active: [12] -0.318
inactive: [1] -0.016 | [2] -0.028 | [3] -0.02 | [4] -0.041 | [5] -0.022 | [6] 0.029 | [7] -0.087 | [8] -0.058 | [9] 0.092 | [10] -0.033 | [11] -0.015 | [13] 0.015 | [14] -0.011 | [15] 0.045 | [16] 0.011 | [17] 0.162 | [18] 0.057 | [19] -0.038 | [20] -0.056

RPS3 (UniProt P23396)
inactive: [1] -0.07 | [2] 0.025 | [3] -0.258 | [4] 0.203 | [5] -0.06 | [6] 0.134 | [7] 0.022 | [8] 0.045 | [9] 0.077 | [10] -0.127 | [11] 0.219 | [12] -0.004 | [13] -0.009 | [14] 0.193 | [15] 0.063 | [16] -0.056 | [17] -0.132 | [18] -0.028 | [19] 0.075 | [20] -0.045

RPS14 (UniProt P62263)
inactive: [1] -0.049 | [2] -0.075 | [3] -0.22 | [4] 0.183 | [5] -0.131 | [6] 0.056 | [7] 0.016 | [8] 0.023 | [9] 0.071 | [10] 0.002 | [11] 0.265 | [12] -0.061 | [13] 0.029 | [14] 0.184 | [15] -0.011 | [16] -0.047 | [17] -0.081 | [18] -0.091 | [19] 0.07 | [20] -0.05

SDCBP (UniProt O00560)
Sequence of UniProt O00560 (O00560 whole entry, looked up): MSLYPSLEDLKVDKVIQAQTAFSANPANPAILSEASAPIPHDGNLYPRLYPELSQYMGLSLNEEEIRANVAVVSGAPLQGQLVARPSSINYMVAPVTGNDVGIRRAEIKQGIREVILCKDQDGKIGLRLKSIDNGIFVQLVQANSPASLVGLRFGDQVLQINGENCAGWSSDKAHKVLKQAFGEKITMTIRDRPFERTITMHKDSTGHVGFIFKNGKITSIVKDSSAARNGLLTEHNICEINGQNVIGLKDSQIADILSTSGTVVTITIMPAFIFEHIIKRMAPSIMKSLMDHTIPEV
active: [10] -0.361
inactive: [1] -0.003 | [2] -0.216 | [3] 0.101 | [4] -0.043 | [5] -0.008 | [6] 0.094 | [7] 0.048 | [8] 0.086 | [9] -0.006 | [11] -0.229 | [12] 0.038 | [13] 0.015 | [14] -0.021 | [15] -0.12 | [16] 0 | [17] -0.076 | [18] -0.058 | [19] 0.018 | [20] 0.025

RARS (UniProt P54136)
Sequence of UniProt P54136 (P54136 whole entry, looked up): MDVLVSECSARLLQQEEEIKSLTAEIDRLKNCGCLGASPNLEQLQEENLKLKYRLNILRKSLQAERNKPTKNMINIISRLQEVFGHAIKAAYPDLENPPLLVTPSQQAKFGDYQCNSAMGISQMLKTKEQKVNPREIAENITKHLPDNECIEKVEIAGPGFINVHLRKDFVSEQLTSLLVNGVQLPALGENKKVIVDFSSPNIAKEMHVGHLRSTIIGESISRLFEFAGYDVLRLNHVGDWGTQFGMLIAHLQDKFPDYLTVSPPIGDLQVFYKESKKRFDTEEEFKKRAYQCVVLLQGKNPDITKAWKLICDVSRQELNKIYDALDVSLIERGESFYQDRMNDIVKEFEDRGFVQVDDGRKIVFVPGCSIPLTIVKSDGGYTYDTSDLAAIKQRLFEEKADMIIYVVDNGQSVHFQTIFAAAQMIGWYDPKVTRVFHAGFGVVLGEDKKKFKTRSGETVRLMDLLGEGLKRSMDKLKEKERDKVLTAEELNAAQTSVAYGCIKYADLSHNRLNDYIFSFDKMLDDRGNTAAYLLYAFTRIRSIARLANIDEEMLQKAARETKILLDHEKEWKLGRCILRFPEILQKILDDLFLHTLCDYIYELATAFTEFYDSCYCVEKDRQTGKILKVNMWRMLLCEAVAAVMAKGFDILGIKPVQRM
active: [10] -0.398
inactive: [1] -0.001 | [2] -0.266 | [3] -0.099 | [4] 0.373 | [5] -0.069 | [6] 0.018 | [7] -0.028 | [8] 0.132 | [9] 0.184 | [11] 0.04 | [12] 0.069 | [13] -0.057 | [14] -0.021 | [15] -0.071 | [16] 0.053 | [17] -0.08 | [18] -0.125 | [19] -0.117 | [20] -0.116

SLBP (UniProt Q14493)
Sequence of UniProt Q14493 (Q14493 whole entry, looked up): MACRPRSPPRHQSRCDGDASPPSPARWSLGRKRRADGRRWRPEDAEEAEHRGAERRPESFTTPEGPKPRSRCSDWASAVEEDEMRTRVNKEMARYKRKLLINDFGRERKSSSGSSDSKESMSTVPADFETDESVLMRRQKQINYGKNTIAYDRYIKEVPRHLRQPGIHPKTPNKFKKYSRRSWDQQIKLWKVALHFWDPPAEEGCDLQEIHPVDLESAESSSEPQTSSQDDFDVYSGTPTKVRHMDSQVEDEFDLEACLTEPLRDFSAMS
active: [16] -0.423
inactive: [1] -0.026 | [2] -0.042 | [3] 0.132 | [4] 0.003 | [5] -0.128 | [6] -0.022 | [7] -0.012 | [8] 0.055 | [9] 0.007 | [10] -0.063 | [11] 0.11 | [12] -0.017 | [13] -0.05 | [14] -0.093 | [15] 0.031 | [17] -0.042 | [18] -0.033 | [19] 0 | [20] -0.023

RIOK2 (UniProt Q9BVS4)
Sequence of UniProt Q9BVS4 (Q9BVS4 whole entry, looked up): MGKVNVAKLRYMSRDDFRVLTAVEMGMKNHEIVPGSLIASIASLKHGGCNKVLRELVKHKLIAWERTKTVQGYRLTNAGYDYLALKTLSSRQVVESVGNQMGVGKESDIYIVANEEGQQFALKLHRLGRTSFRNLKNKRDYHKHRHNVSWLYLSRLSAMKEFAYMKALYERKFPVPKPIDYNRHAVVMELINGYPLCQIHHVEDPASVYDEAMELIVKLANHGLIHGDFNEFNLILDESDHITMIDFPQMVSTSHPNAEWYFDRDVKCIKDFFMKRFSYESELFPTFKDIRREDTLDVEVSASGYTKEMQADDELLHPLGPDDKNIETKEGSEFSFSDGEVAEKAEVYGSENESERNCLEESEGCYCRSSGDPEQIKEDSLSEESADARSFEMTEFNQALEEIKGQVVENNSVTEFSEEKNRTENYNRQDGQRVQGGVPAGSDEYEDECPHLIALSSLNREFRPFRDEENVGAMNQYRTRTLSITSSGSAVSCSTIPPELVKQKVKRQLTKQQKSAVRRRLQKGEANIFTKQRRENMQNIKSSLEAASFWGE
inactive: [1] 0.059 | [2] -0.057 | [3] -0.167 | [4] 0.189 | [5] -0.037 | [6] 0.263 | [7] -0.001 | [8] 0.053 | [9] 0.084 | [10] -0.019 | [11] 0.27 | [12] 0.003 | [13] 0.094 | [14] 0.202 | [15] 0.013 | [16] 0.231 | [17] -0.041 | [18] -0.067 | [19] -0.003 | [20] 0.014

RPS5 (UniProt P46782)
inactive: [1] -0.081 | [2] 0 | [3] -0.255 | [4] 0.176 | [5] -0.081 | [6] 0.108 | [7] 0.029 | [8] 0.017 | [9] 0.069 | [10] -0.073 | [11] 0.2 | [12] 0.002 | [13] 0.046 | [14] 0.178 | [15] 0.069 | [16] -0.035 | [17] -0.122 | [18] -0.08 | [19] 0.042 | [20] 0.007
